# Laboratory results published in PubChem BioAssay.
# Where “and” joins values, the source holds several entries; their conditions need not be identical. Equal entries are not always repeated. Calls of active or inactive are those of the source. Unless noted, no stated cut-off is given here; in the data, active means inhibition above about 80%; inactive means the rest.
# Assays:
# [1] = liver-stage malaria parasite load reduction – cell-based, known kinase inhibitor set, luminescence, hepatoma host viability (AID 624392; call rule not given here;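 further: infected cells incubated roughly two days before readout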); conditions: Plasmodium liver stage in hepatoma cells, luciferase luminescence, concentration not given here; liver cell % of control: measured here: host liver cell viability; parasite % of control: stronger effect = lower value
# [2] = growth inhibition, single agents and combos, LFS_MB_1R, cell-based, cisplatin or BGB combos, synergistic combos for chromothripsis tumors (AID 1671452); conditions: LFS_MB_1R medulloblastoma cells, stronger effect = higher value;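 further: cells exposed for 96 hours before readout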
# [3] = growth inhibition, single agents and combos, CRL2098, cell-based, BGB or cisplatin IC20 combos, synergistic combos for chromothripsis tumors (AID 1671454); conditions: CRL2098 osteosarcoma cells, drug combinations, stronger effect = higher value;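 further: cells exposed for 96 h before readout; 0% = vehicle DMSO and 100% = killing by high DMSO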
# [4] = growth inhibition, single agents and combos, HD-MB03, cell-based, BGB or cisplatin IC20 combos, synergistic combos for chromothripsis tumors (AID 1671455; in the data active means inhibition above about 83%;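 further: 0% = vehicle DMSO and 100% = high DMSO as cytotoxic control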); conditions: HD-MB03 medulloblastoma cells, stronger effect = higher value
# [5] = growth inhibition, single agents and combos, UWB1.289, cell-based, BGB or cisplatin combos, synergistic combos for chromothripsis tumors (AID 1671456); conditions: UWB1.289 ovarian carcinoma cells, stronger effect = higher value;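 further: cells exposed to compound for four days; 0% = vehicle DMSO and 100% = killing by high DMSO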
# [6] = growth inhibition, single agents and combos, LFS_MB_2R, cell-based, cisplatin combos, synergistic combos for chromothripsis tumors (AID 1671457); conditions: LFS_MB_2R medulloblastoma cells, stronger effect = higher value;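 further: cells exposed to compound for four days before readout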
# [7] = UWB1.289_BRCA1 ovarian cancer growth, cell-based, BGB or cisplatin combinations (AID 1671459); conditions: UWB1.289 BRCA1 ovarian carcinoma, drug combinations, stronger effect = higher value
# [8] = drug combination toxicity in non-malignant astrocytes – cell-based, BGB or cisplatin IC20 combos, cytotoxicity control for chromothriptic childhood tumor combination screen (AID 1671460); conditions: Human astrocytes, viability inhibition, drug combinations, at 0.5 µM, stronger effect = higher value;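 further: cells exposed to compounds for 96 hours before viability readout; 0% = vehicle and 100% = killing control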
# [9] = biological target: NAD(+) hydrolase SARM1 (Homo sapiens) (UniProt Q6SZW1); assay: blocking NAD cleavage by SARM1 SAM-TIR – cell lysate, NAD-Glo luminescence (AID 1508614;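 active means compound whose remaining NAD level is above about 45 nM, limit read from the data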); conditions: SAM-TIR HEK293T lysate NADase, at 1 µM, stronger effect = higher value
# Chain of NAD(+) hydrolase SARM1 (Homo sapiens) (Q6SZW1 whole entry, looked up): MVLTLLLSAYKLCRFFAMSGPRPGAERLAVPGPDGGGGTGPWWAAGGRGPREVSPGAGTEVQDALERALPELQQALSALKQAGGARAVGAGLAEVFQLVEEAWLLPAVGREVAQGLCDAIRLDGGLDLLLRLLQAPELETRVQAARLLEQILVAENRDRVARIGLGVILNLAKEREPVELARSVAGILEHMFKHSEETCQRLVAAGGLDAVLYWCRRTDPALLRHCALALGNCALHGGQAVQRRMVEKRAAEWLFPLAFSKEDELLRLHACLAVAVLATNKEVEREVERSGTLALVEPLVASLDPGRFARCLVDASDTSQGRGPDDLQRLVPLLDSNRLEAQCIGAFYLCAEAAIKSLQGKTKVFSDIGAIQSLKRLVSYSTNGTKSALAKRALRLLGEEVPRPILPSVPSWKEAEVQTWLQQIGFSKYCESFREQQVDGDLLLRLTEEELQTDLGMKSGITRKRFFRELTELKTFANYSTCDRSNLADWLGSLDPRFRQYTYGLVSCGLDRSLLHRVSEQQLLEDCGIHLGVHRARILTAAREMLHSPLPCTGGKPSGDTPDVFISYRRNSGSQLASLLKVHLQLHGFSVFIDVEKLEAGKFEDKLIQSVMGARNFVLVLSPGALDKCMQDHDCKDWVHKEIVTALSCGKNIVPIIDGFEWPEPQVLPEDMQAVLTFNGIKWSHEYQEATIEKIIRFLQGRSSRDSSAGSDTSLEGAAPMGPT
# [10] = P. berghei load reduction in hepatocytes – cell-based, HepG2, luciferase luminescence, HepG2 viability, primary screen (AID 624349; in the data active means parasite load remaining mostly below about 12%, no sharp cut-off; inactive means mostly above about 10%;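 further: 100% = mean of DMSO negative control wells on the same plate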); conditions: P. berghei liver stage in HepG2, luciferase luminescence, concentration not given here; parasite load remaining: stronger effect = lower value; viability: measured here: HepG2 viability without parasites
# [11] = blockers of cellular phospholipid synthesis – cell-based, LOPAC library, screen 4, primary screen (AID 1347384; call rule not given here); conditions: animal cells, phospholipid biosynthesis inhibition screen; at 10 µM
# [12] = measured here: combination with BGB IC40, at 0.05 µM
# [13] = measured here: combination with cisplatin, at 0.5 µM
# [14] = measured here: combination with cisplatin, at 5 µM
# [15] = measured here: combination with BGB at IC20, at 0.5 µM
# [16] = measured here: combination with cisplatin at IC20, at 0.5 µM
# [17] = measured here: combo with BGB at IC20, at 0.5 µM
# [18] = measured here: combo with cisplatin at IC20, at 0.5 µM
# [19] = measured here: inhibition with BGB combination, at 0.05 µM
# [20] = measured here: inhibition with cisplatin combination, at 0.05 µM
# [21] = BGB combination, concentration series, at 5 µM
# [22] = cisplatin combination, concentration series, at 5 µM
# [23] = measured here: combo with BGB IC20
# [24] = measured here: combo with cisplatin IC20
structure (smiles),measurement,setting,value
O=C(O)c1ccc2c(c1)nc(Nc1cccc(Cl)c1)c1ccncc12,liver cell % of control,[1],84.7% and 84.9% and 89.8%
same,parasite % of control,[1],247% (inactive) and 142% (inactive) and 94.6% (inactive)
O=C(O)[C@H](Cc1c[nH]c2ccccc12)N1C(=O)c2ccccc2C1=O,inhibition,[2]; at 0.5 µM,-21% (inactive)
same,inhibition,[2]; [12],-49.9%
same,inhibition,[2]; [13],-9.64%
same,inhibition,[2]; [14],-81.2%
same,inhibition,[3]; at 0.5 µM,-82% (inactive)
same,inhibition,[3]; [15],-46.6%
same,inhibition,[3]; [16],-131%
same,inhibition,[4]; at 0.5 µM,-20.5% (inactive)
same,inhibition,[4]; [17],-26.8%
same,inhibition,[4]; [18],-27.1%
same,inhibition,[5]; at 0.5 µM,-10.8% (inactive)
same,inhibition,[5]; [19],-20.2%
same,inhibition,[5]; [20],-43.5%
same,inhibition,[6]; at 0.5 µM,-17.3% (inactive)
same,inhibition,[6]; [13],-13%
same,inhibition,[6]; [14],-8.45%
same,inhibition,[7]; [21],-11.5%
same,inhibition,[7]; at 0.5 µM,-15.7% (inactive)
same,inhibition,[7]; [22],-28.9%
same,inhibition,[8],-2.94% (inactive)
same,inhibition,[8]; [23],-8.01%
same,inhibition,[8]; [24],4.01%
C[C@]1(c2nc3c(C(N)=O)cccc3[nH]2)CCCN1,inhibition,[2]; at 0.5 µM,-23.5% (inactive) and -13.6% (inactive)
same,inhibition,[2]; [12],-41.9% and -23.5%
same,inhibition,[2]; [13],-45.7% and 4.68%
same,inhibition,[2]; [14],-38.3% and -18.5%
same,inhibition,[3]; at 0.5 µM,-49.8% (inactive) and -59.1% (inactive)
same,inhibition,[3]; [15],-12.1% and -70.3%
same,inhibition,[3]; [16],-110% and -65.8%
same,inhibition,[4]; at 0.5 µM,-8.8% (inactive) and -9.57% (inactive)
same,inhibition,[4]; [17],-16.2% and -2.73%
same,inhibition,[4]; [18],-3.64% and -17.6%
same,inhibition,[5]; at 0.5 µM,-9.31% (inactive) and 2.13% (inactive)
same,inhibition,[5]; [19],-8.28% and -17%
same,inhibition,[5]; [20],-23.7% and -11.7%
same,inhibition,[6]; at 0.5 µM,-25% (inactive) and -15.4% (inactive)
same,inhibition,[6]; [13],-36.7% and -21.6%
same,inhibition,[6]; [14],-29.1% and -120%
same,inhibition,[7]; [21],10.2% and -0.186%
same,inhibition,[7]; at 0.5 µM,-7.22% (inactive) and -0.79% (inactive)
same,inhibition,[7]; [22],-4.84% and 4.22%
same,inhibition,[8],9.85% (inactive) and -2.9% (inactive)
same,inhibition,[8]; [23],-1.53% and -5.78%
same,inhibition,[8]; [24],9.8% and -13.1%
C[C@H]1[C@H](OC(=O)CCC(=O)O)O[C@@H]2O[C@@]3(C)CC[C@H]4[C@H](C)CC[C@@H]1[C@@]24OO3,remaining NAD,[9],10 nM (inactive)
O=C1NCCc2[nH]c(-c3ccncc3)cc21,parasite load remaining,[10],110% (inactive)
same,viability,[10],61.5%
same,outcome,[11],inactive
Cc1ccc2nc(NCCN)c3ncc(C)n3c2c1,inhibition,[2]; at 0.5 µM,1.37% (inactive)
same,inhibition,[2]; [12],-13.1%
same,inhibition,[2]; [13],-5.04%
same,inhibition,[2]; [14],83.6%
same,inhibition,[3]; at 0.5 µM,-21.4% (inactive)
same,inhibition,[3]; [15],13.8%
same,inhibition,[3]; [16],-60.3%
same,inhibition,[4]; at 0.5 µM,-5.33% (inactive)
same,inhibition,[4]; [17],-7.44%
same,inhibition,[4]; [18],-1.09%
same,inhibition,[5]; at 0.5 µM,-4.12% (inactive)
same,inhibition,[5]; [19],-17.4%
same,inhibition,[5]; [20],-11.7%
same,inhibition,[6]; at 0.5 µM,-14.5% (inactive)
same,inhibition,[6]; [13],-10.3%
same,inhibition,[6]; [14],15.9%
same,inhibition,[7]; [21],91.7%
same,inhibition,[7]; at 0.5 µM,1.55% (inactive)
same,inhibition,[7]; [22],76.1%
same,inhibition,[8],-0.35% (inactive)
same,inhibition,[8]; [23],0.763%
same,inhibition,[8]; [24],2.83%
CN(C)CCN1C(=O)c2cccc3cc(N)cc(c23)C1=O,inhibition,[2]; at 0.5 µM,-23% (inactive)
same,inhibition,[2]; [12],-41.2%
same,inhibition,[2]; [13],-45%
same,inhibition,[2]; [14],16.5%
same,inhibition,[3]; at 0.5 µM,-63% (inactive)
same,inhibition,[3]; [15],-22.2%
same,inhibition,[3]; [16],-129%
same,inhibition,[4]; at 0.5 µM,1.51% (inactive)
same,inhibition,[4]; [17],-11.9%
same,inhibition,[4]; [18],14.4%
same,inhibition,[5]; at 0.5 µM,-5.91% (inactive)
same,inhibition,[5]; [19],-1.98%
same,inhibition,[5]; [20],-18.9%
same,inhibition,[6]; at 0.5 µM,-25.1% (inactive)
same,inhibition,[6]; [13],-29.2%
same,inhibition,[6]; [14],-2.51%
same,inhibition,[7]; [21],38.8%
same,inhibition,[7]; at 0.5 µM,-2.87% (inactive)
same,inhibition,[7]; [22],37.9%
same,inhibition,[8],2.38% (inactive)
same,inhibition,[8]; [23],-2.82%
same,inhibition,[8]; [24],-2.98%
